# In PubChem BioAssay:
# Where “and” joins values, the source holds several entries; their conditions need not be identical. Equal values may be shown once. Inconclusive results are not listed. Calls of active or inactive are those of the source.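 Rule for the calls, unless noted: active = normalized viability below 100% at a tested concentration; inactive = the rest.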 Where a SMILES comes first, the peptide text is derived from it. [ ]: non-standard residue; d: D form. The star is where a group is joined. Sta = CC(C)C[C@H](N)[C@@H](O)CC(=O)O; Isovaleryl = CC(C)CC(=O)*
# How the values were obtained:
# [1] = stimulators of nuclear beta-catenin in C2C12, primary screen, imaging, WNT3A-conditioned medium, mouse C2C12, NPC library (AID 1117326; in the data active = nuclear beta-catenin stimulation mostly above about 4.2%, no sharp cut-off; inactive = mostly below about 10%); conditions: stronger effect = higher value
# [2] = stimulators of insulin release from INS-1E, primary screen, cell-based, 5 mM glucose, NPC library (AID 1117329;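 active = compound raises insulin release from rat beta cells at 5 mM glucose, no numeric limit stated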); conditions: rat INS-1E insulin secretion, at 10 µM, stronger effect = higher value
# [3] = growth inhibition of GSK3B-pretreated HCT116 cells – cell-based, CellTiter-Glo, 0.2 to 20 µM (AID 1117336;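 active = compounds lowering colon cancer cell viability after pretreatment blocking the GSK3B kinase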); conditions: HCT116 viability after GSK3B inhibitor, at 20 µM, stronger effect = higher value
# [4] = inhibition of endothelial tube formation, primary screen, imaging, VEGF stimulated, CD31 staining, tube area, NPC library (AID 1117340;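 active = compound that reduces growth-factor-driven endothelial tube area in a mixed cell culture, no cutoff stated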); conditions: VEGF-stimulated ADSC/ECFC co-culture, at 10 µM, stronger effect = higher value
# [5] = glucagon-like peptide 1 release enhancers, primary assay, NCI-H716 cell line, NPC library (AID 1117341;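 active = compound raises GLP1 secretion from the human gut endocrine cells, with no numeric limit stated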); conditions: NCI-H716 cells, at 10 µM, stronger effect = higher value
# [6] = HCT116 colon cancer cell growth inhibition, primary screen, CellTiter-Glo luminescence, NPC library (AID 1117342;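 active = compounds that lower survival of HCT116 colon cancer cells in the luminescence readout, no numeric limit stated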); conditions: at 20 µM (top of the series)
# [7] = CellTiter-Glo luminescent readout of SW480 viability loss, NPC library primary (AID 1117343;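 active = compounds that lower viability of the colon cancer cells in the luminescence readout, with no numeric limit stated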); conditions: CellTiter-Glo luminescence; at 20 µM (top of the series) unless noted
# [8] = decreased DLD-1 cellular survival, CellTiter-Glo luminescent readout, NPC compound collection, primary HTS (AID 1117346;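 active = compounds that lower survival of DLD-1 colon cancer cells in the luminescence readout, no cutoff given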); conditions: DLD-1 viability, CellTiter-Glo luminescence; at 20 µM (top of the series)
# [9] = growth inhibition of DIPG glioma cells, dose response, cell-based, SU-DIPG-XVII, MIPE5.0, CellTiter-Glo, qHTS (AID 1347060; cut-off not given, nearly all actives have AC50 up to about 26 µM;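 for AC50: cells exposed to compound for 48 hours before viability readout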); conditions: SU-DIPG-XVII viability, CellTiter-Glo ATP luminescence
# [10] = growth inhibition of DIPG glioma cells, dose response, cell-based, SU-DIPG-XIII, MIPE4.0, CellTiter-Glo, qHTS (AID 1347061; cut-off not given, nearly all actives have AC50 up to about 37 µM;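 note: cells exposed to compound for 48 hours before readout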); conditions: SU-DIPG-XIII viability, CellTiter-Glo ATP luminescence
# [11] = growth inhibition of DIPG glioma cells, dose response, cell-based, JHH-DIPG-1, MIPE4.0, CellTiter-Glo, qHTS (AID 1347062; cut-off not given, nearly all actives have AC50 up to about 27 µM;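 for AC50: cells exposed to compound for two days before readout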); conditions: JHH-DIPG-1 viability, CellTiter-Glo ATP luminescence
# [12] = SU-DIPG-XXV glioma cell viability, MIPE5.0 library, qHTS (AID 1347068; cut-off not given, nearly all actives have IC50 up to about 30 µM;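 for IC50: cells exposed to compound for 48 hours before viability readout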)
# [13] = sensitizers of A549 cells to miR-34 induction, primary screen, imaging, A549 dox-inducible miR-34, nuclei and caspase counts (AID 1347080;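 active = compounds whose cell count with miR-34 switched on is under 0.7 times the count with it off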); conditions: A549 miR-34 inducible, Hoechst nuclei count, 48 h
# [14] = survival rescue of mitochondrial mutant cells in low glucose, primary screen, MELAS cybrids, Rieske KO mouse fibroblasts, CellTiter-Glo (AID 1508586;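 active = mean z-score across replicates of 1.96 or higher in either the MELAS or the Rieske mutant cell line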;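 note: z relative to plate mean and SD of compound and empty wells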)
# [15] = ovarian cancer cell viability with rucaparib, profiling panel, oncology-focused library, rucaparib conditional (AID 1508598); conditions: patient-derived ovarian cancer cells, CellTiter-Glo viability, 144 h, stronger effect = lower value
# [16] = liver-stage malaria parasite growth inhibition, primary screen, cell-based, HepG2, luciferase luminescence, HepG2 viability (AID 624349; in the data active = parasite load remaining mostly below about 12%, no sharp cut-off; inactive = mostly above about 10%;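 note: 100% = mean of DMSO negative control wells on the same plate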); conditions: P. berghei liver stage in HepG2, luciferase luminescence, concentration not given here; parasite load remaining: stronger effect = lower value; viability: measured here: HepG2 viability without parasites
# [17] = stronger effect = lower value, cell number ratio, induced over uninduced
# [18] = measured here: relative caspase fold change +Dox/-Dox
# [19] = measured here: total cells with miR-34 induction, stronger effect = lower value
# [20] = measured here: total cells without miR-34 induction
# [21] = MELAS cybrid survival, CellTiter-Glo 48 h, stronger effect = higher value
# [22] = Rieske KO mouse fibroblast survival, CellTiter-Glo 72 h
structure (smiles),measurement,setting,value
CNC(=O)c1cc(Oc2ccc(NC(=O)Nc3ccc(Cl)c(C(F)(F)F)c3)cc2)ccn1,nuclear beta-catenin stimulation,[1]; at 10 µM,-1.4% (inactive)
same,nuclear beta-catenin stimulation,"[1]; stimulation, at 2 µM",9.1%
same,insulin secretion stimulation,[2],0.4% (inactive)
same,viability decrease,[3],120% (active)
same,tube area decrease,[4],111% (active)
same,GLP1 secretion stimulation,[5],-3.6% (inactive)
same,inhibition of viability,[6],124% (active)
same,viability decrease (inhibition),[7],166% (active)
same,viability decrease (inhibition),[8],102% (active)
same,AC50,[9],14.8 µM (active)
same,AC50,[10],18.7 µM (active)
same,AC50,[11],18.7 µM (active)
same,IC50,[12],10.5 µM (active)
same,fold change,[13]; [17],0.979 (inactive) and 1.42 (inactive)
same,fold change,[13]; [18],0.87 and 0.612
same,cell count,[13]; [19],1320 and 3300
same,cell count,[13]; [20],1350 and 2320
same,z-score,[14]; [21],-0.549 (inactive) and -0.383 (inactive)
same,z-score,[14]; [22],0.813 and 0.844
same,viability,"[15]; at 0.000305 µM, OCI-C5x cells, with rucaparib 10 µM, 100% = cells with rucaparib alone",115% (inactive)
same,viability,"[15]; at 0.000305 µM, OCI-C5x cells, without rucaparib",112% (inactive)
same,viability,"[15]; at 0.000305 µM, OCI-P5x cells, with rucaparib 20 µM, 100% = cells with rucaparib alone",124% (inactive)
same,viability,"[15]; at 0.000305 µM, OCI-P5x cells, without rucaparib",97.6% (active)
same,viability,"[15]; at 0.00122 µM, OCI-C5x cells, with rucaparib 10 µM, 100% = cells with rucaparib alone",119% (inactive)
same,viability,"[15]; at 0.00122 µM, OCI-C5x cells, without rucaparib",111% (inactive)
same,viability,"[15]; at 0.00122 µM, OCI-P5x cells, with rucaparib 20 µM, 100% = cells with rucaparib alone",129% (inactive)
same,viability,"[15]; at 0.00122 µM, OCI-P5x cells, without rucaparib",99.4% (active)
same,viability,"[15]; at 0.00488 µM, OCI-C5x cells, with rucaparib 10 µM, 100% = cells with rucaparib alone",119% (inactive)
same,viability,"[15]; at 0.00488 µM, OCI-C5x cells, without rucaparib",114% (inactive)
same,viability,"[15]; at 0.00488 µM, OCI-P5x cells, with rucaparib 20 µM, 100% = cells with rucaparib alone",136% (inactive)
same,viability,"[15]; at 0.00488 µM, OCI-P5x cells, without rucaparib",99.4% (active)
same,viability,"[15]; at 0.0195 µM, OCI-C5x cells, with rucaparib 10 µM, 100% = cells with rucaparib alone",111% (inactive)
same,viability,"[15]; at 0.0195 µM, OCI-C5x cells, without rucaparib",112% (inactive)
same,viability,"[15]; at 0.0195 µM, OCI-P5x cells, with rucaparib 20 µM, 100% = cells with rucaparib alone",133% (inactive)
same,viability,"[15]; at 0.0195 µM, OCI-P5x cells, without rucaparib",101% (inactive)
same,viability,"[15]; at 0.0781 µM, OCI-C5x cells, with rucaparib 10 µM, 100% = cells with rucaparib alone",108% (inactive)
same,viability,"[15]; at 0.0781 µM, OCI-C5x cells, without rucaparib",106% (inactive)
same,viability,"[15]; at 0.0781 µM, OCI-P5x cells, with rucaparib 20 µM, 100% = cells with rucaparib alone",144% (inactive)
same,viability,"[15]; at 0.0781 µM, OCI-P5x cells, without rucaparib",99.6% (active)
same,viability,"[15]; at 0.313 µM, OCI-C5x cells, with rucaparib 10 µM, 100% = cells with rucaparib alone",111% (inactive)
same,viability,"[15]; at 0.313 µM, OCI-C5x cells, without rucaparib",116% (inactive)
same,viability,"[15]; at 0.313 µM, OCI-P5x cells, with rucaparib 20 µM, 100% = cells with rucaparib alone",144% (inactive)
same,viability,"[15]; at 0.313 µM, OCI-P5x cells, without rucaparib",105% (inactive)
same,viability,"[15]; at 1.25 µM, OCI-C5x cells, with rucaparib 10 µM, 100% = cells with rucaparib alone",116% (inactive)
same,viability,"[15]; at 1.25 µM, OCI-C5x cells, without rucaparib",120% (inactive)
same,viability,"[15]; at 1.25 µM, OCI-P5x cells, with rucaparib 20 µM, 100% = cells with rucaparib alone",155% (inactive)
same,viability,"[15]; at 1.25 µM, OCI-P5x cells, without rucaparib",114% (inactive)
same,viability,"[15]; at 5 µM, OCI-C5x cells, with rucaparib 10 µM, 100% = cells with rucaparib alone",123% (inactive)
same,viability,"[15]; at 5 µM, OCI-C5x cells, without rucaparib",126% (inactive)
same,viability,"[15]; at 5 µM, OCI-P5x cells, with rucaparib 20 µM, 100% = cells with rucaparib alone",31.8% (active)
same,viability,"[15]; at 5 µM, OCI-P5x cells, without rucaparib",116% (inactive)
CC(C)CC(=O)N[C@H](C(=O)N[C@H](C(=O)N[C@@H](CC(C)C)[C@@H](O)CC(=O)N[C@@H](C)C(=O)N[C@@H](CC(C)C)[C@@H](O)CC(=O)O)C(C)C)C(C)C (Isovaleryl-VV[Sta]A[Sta]-OH),parasite load remaining,[16],101% (inactive)
same,viability,[16],102%
same,nuclear beta-catenin stimulation,[1]; at 10 µM,-1.6% (inactive)
same,nuclear beta-catenin stimulation,"[1]; stimulation, at 2 µM",-0.3%
same,insulin secretion stimulation,[2],4.9% (inactive)
same,viability decrease,[3],-3.4% (inactive)
same,tube area decrease,[4],-25.1% (inactive)
same,GLP1 secretion stimulation,[5],0.5% (inactive)
same,inhibition of viability,[6],4% (inactive)
same,viability decrease (inhibition),[7],-0.3% (inactive)
same,viability decrease (inhibition),[8],13% (active)
same,outcome,[9],inactive
same,outcome,[10],inactive
same,outcome,[11],inactive
same,outcome,[12],inactive
same,fold change,[13]; [17],0.91 (inactive) and 1.02 (inactive)
same,fold change,[13]; [18],1.28 and 1.09
same,cell count,[13]; [19],7720 and 5130
same,cell count,[13]; [20],8480 and 5040
same,z-score,[14]; [21],-1.11 (inactive)
same,z-score,[14]; [22],-0.328
